# Rows were chosen to be rich in hits. Some 15% of all compounds tested hit in one or more screens of this group.
# TDP1 cell CPT – qHTS for Inhibitors of human tyrosyl-DNA phosphodiesterase 1 (TDP1): qHTS in cells in presence of CPT; chicken DT40 Tdp1-/-;hTDP1 cells + 20 nM CPT, ATP luminescence, 48 h; Potency, µM (titrated, usually from 46.2 µM), without a hit: at the highest dose activity change, negative = growth inhibition, usual class: inhibitors; 420,000 tested, 12% active; note: nearly all actives have a fitted effect of over 55% in size
#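 Cell growth measured by CellTiter-Glo luminescence after a minimum 48 h, 37 C compound exposure with 20 nM CPT in Tdp1-knockout DT40 cells stably expressing hTDP1, seeded 400/well; qHTS titration format.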
# RORg inh – qHTS for inhibitors of ROR gamma transcriptional activity; Potency, µM (titrated, usually from 53.6 µM), for the others: top-dose activity change, negative = inhibition, actives largely listed as inhibitors; Nuclear receptor ROR-gamma (Mus musculus), P51450; Drosophila S2 Gal4-RORgamma UAS-luciferase reporter, 20 h; 310,000 tested, 5.4% active; note: nearly all actives have a fitted effect of over 60% in size
#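 Compounds are pin-transferred onto Drosophila Schneider cells expressing a copper-inducible Gal4–ROR gamma transactivation domain fusion. After 1 hr, copper sulfate is added to 700 uM final; luciferase is read 20 hr later.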
# DT40 TDP1 no CPT – qHTS for Inhibitors of human tyrosyl-DNA phosphodiesterase 1 (TDP1): qHTS in cells in absence of CPT; DT40 Tdp1-/- hTDP1 cells, no CPT, ATP luminescence, 48 h; Potency, µM (top dose mostly 46.2 µM), for the others: at the highest dose activity change, negative = growth inhibition, most hits filed as inhibitors; 420,000 tested, 15% active; AID 686978, 2013; note: nearly all actives have a fitted effect of over 55% in size
#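 Growth kinetics read by CellTiter-Glo luminescence after ≥48 hr at 37 °C. Cells: DT40 Tdp1-/- stably carrying human TDP1, 400 per well, compound exposure in the absence of CPT (DMSO vehicle).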
# 12-LOX inh – Primary qHTS assay for inhibitors of human arachidonate 12S-lipoxygenase (ALOX12): Round 2; Potency, µM (titrated, usually from 108 µM), for inactives: top-dose activity change, negative = inhibition, most hits filed as inhibitors; Polyunsaturated fatty acid lipoxygenase ALOX12 (Homo sapiens), P18054; purified 12hLO, xylenol orange hydroperoxide absorbance; 580,000 tested, 1.1% active; AID 1671190, 2021
# Target sequence (P18054 whole entry, looked up): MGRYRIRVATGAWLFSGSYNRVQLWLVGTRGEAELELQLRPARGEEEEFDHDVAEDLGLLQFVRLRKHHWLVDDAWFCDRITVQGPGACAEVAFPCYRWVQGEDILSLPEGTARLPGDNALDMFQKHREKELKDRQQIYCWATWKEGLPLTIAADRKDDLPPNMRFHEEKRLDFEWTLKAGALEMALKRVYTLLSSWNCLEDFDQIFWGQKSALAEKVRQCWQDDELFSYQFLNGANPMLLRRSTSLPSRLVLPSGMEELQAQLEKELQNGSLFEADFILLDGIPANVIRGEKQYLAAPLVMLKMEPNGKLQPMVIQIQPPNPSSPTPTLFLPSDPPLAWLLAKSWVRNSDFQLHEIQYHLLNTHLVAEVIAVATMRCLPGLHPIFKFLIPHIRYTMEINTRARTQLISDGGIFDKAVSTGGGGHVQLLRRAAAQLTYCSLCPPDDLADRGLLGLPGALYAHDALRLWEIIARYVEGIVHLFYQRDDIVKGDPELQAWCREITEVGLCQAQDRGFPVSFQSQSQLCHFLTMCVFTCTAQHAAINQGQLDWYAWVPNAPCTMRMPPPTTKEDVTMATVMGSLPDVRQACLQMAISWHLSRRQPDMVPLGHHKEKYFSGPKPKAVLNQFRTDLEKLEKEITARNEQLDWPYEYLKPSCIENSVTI
#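 Hydroperoxide product was detected by ferrous iron/xylenol orange as the 573 to 405 nm absorbance ratio. Arachidonic acid at 40 uM (final) was turned over for 30 min at room temperature by 150 nM human 12hLO, pH 7.0 Hepes buffer, after 15 min compound preincubation.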
# VP16 counter – VP16 counterscreen qHTS for inhibitors of ROR gamma transcriptional activity; Drosophila S2 Gal4-VP16 UAS-luciferase, luminescence, 20 h; 310,000 tested, 3.5% active; Potency, µM (titrated, usually from 53.6 µM), without a hit: at the highest dose activity, negative = inhibition, hits mostly inhibitors;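 note: Gal4-VP16 expression switched on by copper sulfate through the metallothionein promoter; nearly all actives have a fitted effect of over 50% in size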
# ELG1 DNA repair – qHTS screen for small molecules that inhibit ELG1-dependent DNA repair in human embryonic kidney (HEK293T) cells expressing luciferase-tagged ELG1; Potency, µM (series often up to 46.1 µM), inactives show top-dose activity change, negative = inhibition, most hits filed as inhibitors; HEK293T ELG1-luciferase reporter, luminescence, 16 h; DNA damage induced by 5-fluorouridine; 330,000 tested, 2.3% active; note: nearly all actives have a fitted effect of over 55% in size
#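 DMSO vehicle served as the neutral condition. Each well held 2,000 cells given 5-fluorouridine plus compound; after 16 hr at 37 °C/5% CO2, ONE-Glo was added and luciferase measured 30 min later.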
# An asterisk follows results filed as active; ? = inconclusive; . = not tested or not shown; [ ] = another dose, or the depositor's remark. Calls come from the whole dose curve; as a rule, active = well fitted curve in the direction sought with a large enough effect; inconclusive = small, poorly fitted or top-dose-only effect, or another doubt; inactive = no such curve, though single readings can be large; an effect the other way counts as inactive or inconclusive. % is set by controls: 0 for no effect and ±100 for the full control effect; potency is the fitted concentration of half-maximal effect.
SMILES,TDP1 cell CPT,RORg inh,DT40 TDP1 no CPT,12-LOX inh,VP16 counter,ELG1 DNA repair
CC[C@@]1([C@@H]2O[C@@H]([C@H]3O[C@@](O)(CO)[C@H](C)C[C@@H]3C)C[C@@H]2C)CC[C@H]([C@]2(C)CC[C@]3(C[C@H](O)[C@@H](C)[C@@H]([C@@H](C)[C@@H](OC)C(C)C(=O)O)O3)O2)O1 (some centres not stated),.,?,.,.,-16%,.
CCCCNC(=O)C1(C)CCN1C(=O)c1ccc2c(c1)C(C)(C)CCC2(C)C (configuration not stated),21µM*,.,13µM*,27%,.,.
CC1(C)CC2(CC(c3ccccc3F)c3ccc(O)c(O)c3O2)NC(=S)N1 (configuration not stated),?,-14%,23µM*,-52%,4%,8%
Cc1ccc(C2Cn3nnc(-c4noc(C5CCCCC5)n4)c3CO2)cc1 (configuration not stated),.,.,.,22%,.,.
OC(CN1CCOCC1)CN1CCOCC1,-3%,-19%,-5%,?,8%,-1%
N#C/C(=C\c1ccc(O)c([N+](=O)[O-])c1)c1nc2ccccc2s1,26µM*,21%,16µM*,22µM*,?,-16%
Cc1cc(NC(=O)C2CCC2)n(-c2ccccn2)n1,?,13%,?,-4%,-3%,2%
COC(=O)C(C(C)C)N(Cc1cc(OC)cc(OC)c1)S(=O)(=O)CCl (configuration not stated),16µM*,.,21µM*,-15%,.,-19%
CCCc1nc2ccccc2c(=O)n1/N=C/c1ccc(O)cc1O,?,?,-21%,5%,20µM*,?
Cc1nc2nc(SCC(=O)NCc3ccccc3)nn2c(C)c1Cc1ccccc1Cl,?,.,?,-8%,.,.
COc1ccc(-c2cc(C(=O)N/N=C/c3cccnc3)c3ccccc3n2)cc1,9.2µM*,-36%,?,0%,-11%,?
C=CCN=c1scc(-c2ccc(F)cc2)n1/N=C/c1ccccn1,2.6µM*,8.9µM*,2.6µM*,-11%,11µM*,?
COc1ccccc1C=NN=Cc1ccccc1O,-13%,.,-25%,-7%,.,.
O=C(Cn1nc2c(cc1=O)CCCC2)NCc1nc2ccccc2[nH]1,.,.,.,64%,.,.
O=C1Nc2ccccc2CC12CCN(Cc1ccc(C(F)(F)F)cc1)CC2,.,.,.,-5%,.,.
CCCN(CCC)c1ccc(C2N=C(N)Nc3nc4ccccc4n32)cc1 (configuration not stated),23µM*,.,16µM*,?,.,.
O=C(c1nnn2c1COC(c1ccc(Cl)cc1)C2)N1CCN(C(=O)c2c(F)cccc2F)CC1 (configuration not stated),.,.,.,42%,.,.
CCc1ccc(C(=O)CC2OC(=O)c3c2ccc(OC)c3OC)cc1 (configuration not stated),.,.,.,1%,.,.
CCC1CCC(N(C)C(=O)c2ccc(OC(F)F)cc2)CC1 (configuration not stated),.,.,.,-17%,.,.
Cn1cc(-c2nc3cnc(N4CCNCC4)nc3n(C3CC3)c2=O)c2ccccc21,13µM*,?,5.8µM*,?,?,.
Cc1nn(-c2ccccc2)c(Cl)c1C(=O)Nc1nnc(C2CCCCC2)s1,-24%,13µM*,-16%,-18%,?,-2%
CC(C)CCC(=O)NCC(C)N1CCCC1 (configuration not stated),.,.,.,-86%,.,.
COCCn1c(C)c(C)c(S(=O)(=O)c2ccc(F)cc2)c1NC(=O)C1CCCO1 (configuration not stated),.,.,.,-7%,.,.
OCCOCCn1c(C(CO)Nc2nc(-c3ccccc3Br)cs2)nc2ccccc21 (configuration not stated),?,.,-22%,3%,.,.
COc1ccc(C(=O)Nc2ccc(NC(=O)c3ccco3)cc2)cc1,-10%,-17%,-16%,-57%,12%,?
SMILES,TDP1 cell CPT,RORg inh,DT40 TDP1 no CPT,12-LOX inh,VP16 counter,ELG1 DNA repair
COCc1ccc(C(=O)NC(C)c2ccc(F)cc2F)cc1 (configuration not stated),.,.,.,-21%,.,.
COc1cc(/C=C2/SC(=O)N(CC(=O)N3CCCC3)C2=O)ccc1Oc1ccc([N+](=O)[O-])cn1,?,-2%,21µM*,44%,-8%,-11%
COc1cccc(N2CCN(C(=O)CC(C)(C)CC3=NS(=O)(=O)c4ccccc4N3)CC2)c1,15µM*,33%,4.6µM*,9%,?,?
Cc1ccc(C(=O)C(C)Oc2ccc(C#N)cc2)cc1C (configuration not stated),.,.,.,-46%,.,.
CCc1ccc(OCc2n[nH]c(=S)n2C(C)CCCC(C)C)cc1 (configuration not stated),?,6.3µM*,?,35µM*,-22%,-15%
COc1ccc(CCN(C(=O)C(F)(F)F)C(C(=O)NC2CCCCC2)c2ccc(C)s2)cc1OC (configuration not stated),12µM*,-38%,9.2µM*,-3%,-9%,-4%
Cc1c(NC(=O)c2ccc(-c3ccccc3)cc2)cccc1C(=O)O,0%,10µM*,11%,-18%,?,?
O=C(Nc1nnc(S(=O)(=O)N2CCN(c3ccc(F)cc3)CC2)s1)c1ccccc1,-6%,?,3%,-3%,-6%,?
COc1cc(-c2cnc3c(NC=O)cc(-c4ccccc4Cl)cn23)cc(OC)c1OC,0.82µM*,.,1µM*,?,.,.
CCCCC1=CC2=C(c3ccco3)C(=O)C(C)(OC(=O)c3ccc(OC)cc3)C(=O)C2=CN1CCCOC(C)C (configuration not stated),5.2µM*,-3%,6.5µM*,?,-2%,-27%
COc1ccc(-c2[nH]n(-c3ccc([N+](=O)[O-])cc3)c(=O)c2C=NCCN2CCNCC2)cc1,.,14µM*,.,.,?,?
O=C(C1CC(=O)N(c2n[nH]c3cccc(F)c23)C1)N1CCN(Cc2ccccc2)CC1 (configuration not stated),.,.,.,52%,.,.
COc1cccc(-n2cc(CNCc3cn(C)nc3-c3ccccc3F)cn2)c1,?,14%,26µM*,0%,?,-6%

# Screens: PubChem, National Center for Advancing Translational Sciences (NCATS)
